# Unmarked numbers belong to inactive results. Some of the results follow. Calls of active or inactive are those of the source. Unless noted, no stated cut-off is given here; in the data, active means inhibition above about 25%; inactive means the rest.
# What was measured:
# [1] = growth loss of phage-infected E. coli expressing H. pylori AddAB, confirmation, AddAB inhibitor project, absorbance, E. coli V3065, T4 phage, triplicate (AID 488942;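 active means mean inhibition above a set limit taken from the earlier primary screen, cut at about 13% in these data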;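 further: higher means less bacterial growth since AddAB block lets phage replicate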); conditions: OD, at 11.9 µM, stronger effect = higher value, T4 phage with gene 2 nonsense mutations
# [2] = growth loss of RecBCD+ E. coli with mutant T4 phage, counter-screen for AddAB inhibitor project, absorbance, V66 E. coli (AID 488955;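 active means mean inhibition above the mean of solvent-only control wells plus 3 SD, cut at about 4% in these data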;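 further: optical density read after an 18 h incubation at 37 °C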); conditions: OD growth, at 11.9 µM, stronger effect = higher value
# [3] = bacterial viability inhibition counter-screen, confirmation, counter-screen for AddAB inhibitor project, absorbance (AID 488956); conditions: absorbance (AddAB counterscreen), at 11.9 µM, stronger effect = higher value
# [4] = growth loss of phage-infected RecBCD+ E. coli, confirmation, RecBCD inhibitor project, absorbance, E. coli V66, T4 gene 2 phage (AID 651982;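 active means mean inhibition over triplicates exceeding the hit threshold derived in the original primary screen, cut at about 11% in these data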); conditions: E. coli V66 + T4 2- phage, growth OD; at 11.9 µM; stronger effect = higher value
# [5] = E. coli viability inhibition, counter-screen for RecBCD inhibitor project, absorbance, high throughput (AID 651983; in the data active means inhibition above about 20%;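 further: E. coli strain V66 grown with compound alone and no phage infection; 0% = bacteria with DMSO vehicle only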); conditions: absorbance (OD) growth, at 11.9 µM, stronger effect = higher value
# [6] = growth loss of phage-infected AddAB-carrying E. coli, confirmation, counter-screen for RecBCD inhibitor project, absorbance, E. coli V3065, T4 phage (AID 651984;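 active means mean inhibition above the solvent-only control wells' mean plus 3 SD, cut at about 22% in these data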;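 further: higher means less bacterial growth from phage killing when AddAB is blocked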); conditions: E. coli expressing H. pylori AddAB + T4 phage, OD growth; at 11.9 µM; stronger effect = higher value; gene 2 mutant T4, recBCD-deleted host
# [7] = StAR promoter reporter inhibitors, counter-screen for LRH-1 inverse agonist project, cell-based, luminescence, high throughput (AID 651611; in the data active means inhibition above about 28%); conditions: StAR promoter luciferase reporter counterscreen, at 3.6 µM, stronger effect = higher value
# [8] = target: Nuclear receptor subfamily 5 group A member 2 (Homo sapiens) (UniProt O00482); assay: LRH-1 (NR5A2) inverse agonists, retest, confirmation, cell-based, luminescence (AID 651613; in the data active means inhibition above about 42%;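 further: HEK293T cells co-transfected with LRH-1 and StAR promoter luciferase reporter; 0% = vehicle wells and 100% = parental cells lacking receptor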); conditions: cell-based LRH-1 luciferase reporter, inverse agonism; at 3.6 µM; stronger effect = higher value
# [9] = target: Steroidogenic factor 1 (Homo sapiens) (UniProt Q13285); assay: SF1 (NR5A1) inverse agonists, counter-screen for LRH-1 inverse agonist project, cell-based, luminescence, high throughput (AID 651614; in the data active means inhibition above about 44%;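 further: cells cotransfected with StAR promoter reporter and SF1 expression vector; 0% = vehicle on cells with receptor and 100% = vehicle on cells lacking receptor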); conditions: cell-based SF1 luciferase reporter, at 3.6 µM, stronger effect = higher value
# [10] = VP16 transactivation reporter inhibitors, counter-screen for LRH-1 inverse agonist project, cell-based, luminescence, high throughput (AID 651615; in the data active means inhibition above about 33%); conditions: Gal4-VP16 luciferase reporter cells, at 3.6 µM, stronger effect = higher value
# [11] = target: Platelet-activating factor acetylhydrolase IB subunit alpha1 (Homo sapiens) (UniProt Q15102); assay: PAFAH1B3 enzyme inhibitors, confirmation, biochemical, fluorescence polarization, human (AID 493032;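 active means average inhibition over triplicate runs above the hit cutoff set in the earlier primary screen, cut at about 25% in these data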;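 further: 0% = enzyme with DMSO and 100% = wells lacking PAFAH1B3 protein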); conditions: recombinant PAFAH1B3, FP-Rh activity-based probe, at 3.39 µM, stronger effect = higher value
# [12] = target: Serine protease HTRA1 (Homo sapiens) (UniProt Q92743); assay: HTRA1 protease inhibitors, retest, confirmation, biochemical, fluorescence polarization (AID 540248;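 active means mean inhibition over three repeats above a set limit taken from the earlier primary screen, cut at about 37% in these data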;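 further: 0% = HTRA1 with DMSO and 100% = wells lacking HTRA1; inhibitors block probe binding so polarization drops and inhibition rises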); conditions: recombinant HTRA1, FP-rhodamine activity-based probe, at 5.96 µM, stronger effect = higher value
# Chain of Platelet-activating factor acetylhydrolase IB subunit alpha1 (Homo sapiens) (Q15102 whole entry, looked up): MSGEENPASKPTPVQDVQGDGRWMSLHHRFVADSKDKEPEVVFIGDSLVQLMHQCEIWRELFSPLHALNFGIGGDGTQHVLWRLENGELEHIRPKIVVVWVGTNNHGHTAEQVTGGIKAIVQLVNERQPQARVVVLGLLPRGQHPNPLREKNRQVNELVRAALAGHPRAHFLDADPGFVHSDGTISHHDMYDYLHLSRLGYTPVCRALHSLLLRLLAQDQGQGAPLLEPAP
# Chain of Nuclear receptor subfamily 5 group A member 2 (Homo sapiens) (O00482 whole entry, looked up): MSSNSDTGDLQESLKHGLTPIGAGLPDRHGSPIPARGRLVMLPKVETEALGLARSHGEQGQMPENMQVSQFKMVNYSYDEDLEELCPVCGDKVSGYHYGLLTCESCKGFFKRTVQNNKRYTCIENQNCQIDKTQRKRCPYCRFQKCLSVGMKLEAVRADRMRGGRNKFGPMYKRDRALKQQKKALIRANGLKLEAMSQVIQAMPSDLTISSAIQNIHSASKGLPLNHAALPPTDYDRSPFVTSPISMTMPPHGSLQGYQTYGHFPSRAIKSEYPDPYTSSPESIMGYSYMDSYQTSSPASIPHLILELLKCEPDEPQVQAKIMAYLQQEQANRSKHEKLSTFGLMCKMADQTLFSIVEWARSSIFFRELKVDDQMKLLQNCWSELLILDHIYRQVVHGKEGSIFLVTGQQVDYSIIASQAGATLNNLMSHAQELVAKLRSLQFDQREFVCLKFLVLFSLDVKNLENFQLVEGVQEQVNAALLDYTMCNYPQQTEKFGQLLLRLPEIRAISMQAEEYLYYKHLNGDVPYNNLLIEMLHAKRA
# Chain of Steroidogenic factor 1 (Homo sapiens) (Q13285 whole entry, looked up, the tested form may be a part): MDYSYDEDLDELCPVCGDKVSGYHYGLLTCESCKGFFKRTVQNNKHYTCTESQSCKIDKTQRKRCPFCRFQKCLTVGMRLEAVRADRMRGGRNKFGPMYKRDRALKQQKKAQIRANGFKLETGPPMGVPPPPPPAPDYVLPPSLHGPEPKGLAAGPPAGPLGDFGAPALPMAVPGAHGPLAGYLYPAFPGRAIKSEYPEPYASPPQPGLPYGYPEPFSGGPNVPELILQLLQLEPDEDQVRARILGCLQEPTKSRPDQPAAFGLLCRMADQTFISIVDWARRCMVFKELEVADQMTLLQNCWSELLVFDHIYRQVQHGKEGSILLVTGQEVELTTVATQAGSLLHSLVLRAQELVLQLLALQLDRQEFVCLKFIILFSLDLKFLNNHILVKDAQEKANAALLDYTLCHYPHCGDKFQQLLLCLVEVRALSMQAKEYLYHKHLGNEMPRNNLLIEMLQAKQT
structure (smiles),measurement,setting,value
CC(=O)N(O)CCCCCNC(=O)CCC(=O)N(O)CCCCCNC(=O)CCC(=O)N(O)CCCCCNC(=O)CCC(=O)O,inhibition,[1],13.8% (active)
same,inhibition,[2],14.4% (active)
same,inhibition,[3],2.8%
same,inhibition,[4],7.53%
same,inhibition,[5],11.4%
same,inhibition,[6],12.5%
O=C(Nc1ccc(Br)cn1)c1ccc([N+](=O)[O-])o1,inhibition,[1],99.3% (active)
same,inhibition,[2],11.8% (active)
same,inhibition,[3],30.2% (active)
same,inhibition,[7],11%
same,inhibition,[8],54.7% (active)
same,inhibition,[9],55.6% (active)
same,inhibition,[10],-5.48%
same,inhibition,[4],7.78%
same,inhibition,[5],9.86%
same,inhibition,[6],81.2% (active)
COc1c(N2CCN(C(=S)Nc3ccccc3F)C(C)C2)c(F)cc2c(=O)c(C(=O)O)cn(C3CC3)c12 (stereo not given),inhibition,[1],102% (active)
same,inhibition,[2],100% (active)
same,inhibition,[3],101% (active)
same,inhibition,[4],102% (active)
same,inhibition,[5],103% (active)
same,inhibition,[6],101% (active)
COc1ccc(C2=Nn3c(nnc3-c3ccccc3OC)SC2)cc1OC1CCCC1,inhibition,[11],35.2% (active)
O=C(CSc1ccc(-c2ccccn2)nn1)Nc1ccccc1,inhibition,[1],5.71%
same,inhibition,[2],6.8% (active)
same,inhibition,[3],5%
same,inhibition,[4],2.01%
same,inhibition,[5],1.79%
same,inhibition,[6],11.1%
O=C(Cn1c(=O)sc2ccccc21)Nc1nc2c(s1)CCCC2,inhibition,[1],2.31%
same,inhibition,[2],4.07% (active)
same,inhibition,[3],3.15%
CN1CCN(c2cc3c(cc2F)c(=O)c(C(=O)O)cn3CCF)CC1,inhibition,[1],103% (active)
same,inhibition,[2],102% (active)
same,inhibition,[3],103% (active)
same,inhibition,[4],103% (active)
same,inhibition,[5],103% (active)
same,inhibition,[6],102% (active)
Cc1ccc(C)c(NC(=O)NNC(=O)c2ccc3ccccc3c2O)c1,inhibition,[11],40.5% (active)
Cc1cc(-c2csc(N)n2)c(C)n1-c1ccccc1,inhibition,[12],28.5%
COc1ccc(C(=O)COC(=O)c2ccc([N+](=O)[O-])s2)cc1OC,inhibition,[11],13.3%
Cc1cccc(N=C2NC(=O)/C(=C/c3cn(C)c4ccccc34)S2)c1,inhibition,[11],17.3%
C/[N+]([O-])=C\c1ccc([N+](=O)[O-])o1,inhibition,[1],101% (active)
same,inhibition,[2],42.8% (active)
same,inhibition,[3],99.3% (active)
O=[N+]([O-])c1ccc(N=Cc2c(O)ccc3ccccc23)cc1,inhibition,[1],-0.99%
same,inhibition,[2],-2.02%
same,inhibition,[3],-4.22%
C=CCNC(=O)c1cc(-c2ccccc2O)on1,inhibition,[1],-1.87%
same,inhibition,[2],1.86%
same,inhibition,[3],0.32%
Cc1cc(-c2csc(N)n2)c(C)n1Cc1ccccc1,inhibition,[12],30.6%
O=C1CCC(=O)N(O)CCCCCNC(=O)CCC(=O)N(O)CCCCCNC(=O)CCC(=O)N(O)CCCCCN1,inhibition,[1],31% (active)
same,inhibition,[2],24.5% (active)
same,inhibition,[3],17.4%
same,inhibition,[4],19.5% (active)
same,inhibition,[5],25% (active)
same,inhibition,[6],29.4% (active)
O=C1c2ccccc2C(=O)c2c1cccc2N1CCN(Cc2ccccc2)CC1,inhibition,[12],60.1% (active)
ON=C1/C(=N\O)CC2(C/C1=N/O)OCCO2,inhibition,[11],27.1% (active)
same,inhibition,[4],1.75%
same,inhibition,[5],4.59%
same,inhibition,[6],-10.8%
COc1cccc2sc(NNC(=O)c3nc4ccccc4s3)nc12,inhibition,[12],130% (active)
CC[C@H]1OC(=O)[C@H](C)[C@@H](O[C@H]2C[C@@](C)(OC)[C@@H](O)[C@H](C)O2)[C@H](C)[C@@H](O[C@@H]2O[C@H](C)C[C@H](N(C)C)[C@H]2O)[C@](C)(O)C[C@@H](C)[C@@H]2N[C@@H](COCCOC)O[C@H]([C@H]2C)[C@]1(C)O,inhibition,[1],62.5% (active)
same,inhibition,[2],41% (active)
same,inhibition,[3],37.2% (active)
same,inhibition,[4],33.9% (active)
same,inhibition,[5],34.4% (active)
same,inhibition,[6],42.6% (active)
COc1cccc(Cn2cc(/C=N/NC(=O)c3cc(O)cc(O)c3)c3ccccc32)c1,inhibition,[11],17.6%
CC(C)(C)NC(=O)COC(=O)c1cc(Cl)ccc1[N+](=O)[O-],inhibition,[1],-4.38%
same,inhibition,[2],0.98%
same,inhibition,[3],-3.45%
COc1ccc(NC(=O)ON=C2c3ccccc3-c3ccccc32)cc1,inhibition,[11],29% (active)
O=C(N/N=C/c1ccc(O)c(O)c1)C1c2ccccc2Oc2ccccc21,inhibition,[12],76.6% (active)
COC(=O)N/N=C/c1c[n+]([O-])c2ccccc2[n+]1[O-],inhibition,[1],94.5% (active)
same,inhibition,[2],27.4% (active)
same,inhibition,[3],83.4% (active)
same,inhibition,[4],23.1% (active)
same,inhibition,[5],28% (active)
same,inhibition,[6],91.8% (active)
Cc1ccc(C(=O)/C=C/Nc2ccc(S(=O)(=O)Nc3onc(C)c3C)cc2)cc1,inhibition,[1],2.14%
same,inhibition,[2],3.94%
same,inhibition,[3],2.93%
